Screening results (PubChem BioAssay)
In the library only some 19% were active in any assay of this set; here they are far more common.
TGFb inhibitor: inhibitors of TGF-b signaling | HepG2 CAGA-GFP TGF-b/SMAD3 reporter, GFP fluorescence, 18 h; TGF-beta stimulated, 500 pg/mL final | Potency, µM (top dose mostly 46.1 µM), for inactives: at the highest dose activity, negative = inhibition, hits mostly inhibitors | 410,000 compounds, 1.2% hits; further: potency means the concentration at half of the fitted maximal effect; on the % scale 0 is the no-effect control and ±100 the full control effect; nearly all actives have a fitted effect of over 65% in size
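Inhibition was scored as loss of TGF-beta-induced (500 pg/mL final, 18 hours, 37 degrees C) GFP in HEPG2 cells carrying a CAGA-GFP reporter, in DMEM with 1% FBS. Well GFP was summed per cell; Activity was normalised to unstimulated and stimulated DMSO wells, then concentration-response fitting.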
IL-1B inflam inh: inflammasome signaling inhibition, IL-1 beta readout | 360,000 compounds, 4.7% hits | activity change, % at 57.5 µM | AID 743279 | THP-1 LPS/ATP IL-1B secretion, AlphaLISA, 16 h; active compounds read low; in the data active means activity change below about -50%; inconclusive means mostly about -30% to -49%; further: on the % scale 0 is the no-effect control and ±100 the full control effect
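THP-1 cells pretreated 1 hr with compounds (up to 57.5 uM final), then stimulated with LPS (250 ng/mL final) plus ATP (1.25 mM final); secreted IL-1B measured by AlphaLISA after 16 hr, decreased signal indicating inhibition.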
TDP1 inh: blocks human tyrosyl-DNA phosphodiesterase 1; recombinant TDP1, AlphaScreen DNA substrate cleavage; 350,000 compounds, 0.28% hits; AID 485290; Q9NUW8; Potency, µM (doses to about 130 µM), for the others: at the highest dose activity change, negative = inhibition, usual class: inhibitors; further: potency means the concentration at half of the fitted maximal effect; on the % scale 0 is the no-effect control and ±100 the full control effect; nearly all actives have a fitted effect of over 40% in size
Target sequence (Q9NUW8 whole entry, looked up): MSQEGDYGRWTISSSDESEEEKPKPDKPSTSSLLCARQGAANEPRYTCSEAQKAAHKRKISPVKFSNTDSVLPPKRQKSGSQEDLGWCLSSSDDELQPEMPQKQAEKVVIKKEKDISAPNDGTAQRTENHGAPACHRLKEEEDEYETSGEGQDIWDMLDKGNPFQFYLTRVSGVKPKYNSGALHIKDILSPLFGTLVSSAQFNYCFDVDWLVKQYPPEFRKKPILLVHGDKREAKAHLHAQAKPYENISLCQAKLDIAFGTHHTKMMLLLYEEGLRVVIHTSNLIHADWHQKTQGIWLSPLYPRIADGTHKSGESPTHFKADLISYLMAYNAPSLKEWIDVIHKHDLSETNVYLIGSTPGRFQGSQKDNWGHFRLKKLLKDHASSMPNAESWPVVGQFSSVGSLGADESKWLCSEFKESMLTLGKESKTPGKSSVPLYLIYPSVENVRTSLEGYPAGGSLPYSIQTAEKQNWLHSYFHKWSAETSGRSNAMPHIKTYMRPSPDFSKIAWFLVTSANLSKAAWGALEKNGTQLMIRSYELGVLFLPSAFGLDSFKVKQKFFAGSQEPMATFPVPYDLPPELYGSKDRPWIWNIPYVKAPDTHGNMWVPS
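Enzyme-compound mixtures sat 15 min at room temperature, followed by a 5 min reaction with 15 nM final substrate and 10 min with AlphaScreen beads. Recombinant human Tdp1 was used at 1 nM final.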
DT40 TDP1 CPT: DT40-hTDP1 cell growth loss with CPT; 420,000 compounds, 12% hits; AID 686979; chicken DT40 Tdp1-/-;hTDP1 cells + 20 nM CPT, ATP luminescence, 48 h; Potency, µM (series often up to 46.2 µM), inactives show top-dose activity change, negative = growth inhibition, actives largely listed as inhibitors; further: potency means the concentration at half of the fitted maximal effect; on the % scale 0 is the no-effect control and ±100 the full control effect; nearly all actives have a fitted effect of over 55% in size
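Chicken DT40 Tdp1-/- cells stably complemented with human TDP1 were seeded at 400 cells/well in medium containing 20 nM camptothecin, exposed to pin-transferred compounds, and grown at 37 °C for at least 48 hr. Viability was read as ATP luminescence.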
TDP1 cell noCPT: qHTS for Inhibitors of human tyrosyl-DNA phosphodiesterase 1 (TDP1): qHTS in cells in absence of CPT | Potency, µM (series often up to 46.2 µM), inactives show at the highest dose activity change, negative = growth inhibition, actives largely listed as inhibitors | AID 686978, 2013 | DT40 Tdp1-/- hTDP1 cells, no CPT, ATP luminescence, 48 h | 420,000 compounds, 15% hits; further: potency means the concentration at half of the fitted maximal effect; on the % scale 0 is the no-effect control and ±100 the full control effect; nearly all actives have a fitted effect of over 55% in size
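Growth of hTDP1-complemented DT40 Tdp1-knockout cells is measured by ATP luminescence after at least 48 hr compound exposure at 37 °C, with DMSO substituting for the 20 nM CPT used in the parallel screen.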
HepG2 viability: kills HepG2 cells in TGF-b inhibitor counter-screen; HepG2 CAGA-GFP viability, ATP luminescence, 18 h; Potency, µM (highest dose often 46.1 µM), for inactives: top-dose activity change, negative = cytotoxicity, actives largely listed as cytotoxic; 410,000 compounds, 0.76% hits; further: potency means the concentration at half of the fitted maximal effect
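CellTiter-Glo luminescence gave cytotoxicity after 18 hours at 37 degrees C. The cells were HepG2 CAGA-GFP in 1% FBS DMEM, stimulated with 500 pg/mL TGF-beta after compound addition. %Activity was normalised to no-cell wells (complete cell-killing) and DMSO (no toxicity), and curves were fitted and classified.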
An asterisk follows results filed as active; u = inconclusive; x = not tested or not shown; [ ] = another dose, or the depositor's remark. Unless noted, the call rests on the fitted dose curve; in most records, active means well fitted curve in the direction sought with a large enough effect; inconclusive means small, poorly fitted or top-dose-only effect, or another doubt; inactive means no such curve, though single readings can be large; an effect the other way counts as inactive or inconclusive.

SMILES | TGFb inhibitor | IL-1B inflam inh | TDP1 inh | DT40 TDP1 CPT | TDP1 cell noCPT | HepG2 viability
Cc1cc(C(=O)Nc2cccc(NC(=O)c3ccco3)c2)ccc1[N+](=O)[O-] | -12.4% | -79.0* | 5.4% | u | u | -15.4%
CC(=O)c1cccc(NC(=O)CC(c2ccc(C)cc2)N2Cc3ccccc3C2=O)c1 (centres undefined) | -9.9% | x | 8.5% | u | 16.4µM* | -16.1%
COc1cc(NC(=O)c2ccccc2)c(OC)cc1NC(=O)CN1CCOCC1 | 0.5% | u | 0.0% | -19.6% | u | 17.3%
COc1ccc(CCNC(=O)C2(c3cccs3)CCOCC2)cc1OC | -4.2% | x | 5.2% | -15.5% | -5.2% | 5.3%
COc1cc(OC)c(OC)cc1/C=C/C(=O)OCC(=O)Nc1c(C)n(C)n(-c2ccccc2)c1=O | 15.0% | -14.9 | x | u | 1.03µM* | -16.9%
Cc1ccc(N(CC(=O)NC2CCCCC2)S(=O)(=O)c2c(C)nn(C)c2C)cc1 | -1.3% | 4.3 | 0.1% | -1.8% | 4.7% | 7.3%
CCOc1ccc(Nc2c(S(=O)(=O)c3ccccc3)cnc3ccc(F)cc23)cc1 | u | x | 3.9% | u | u | -23.3%
CN1/C(=C/C=N/n2cnnc2)C(C)(C)c2ccccc21 | -5.2% | 25.5 | -5.2% | 18.4µM* | 23.1µM* | -15.3%
Nc1ncnc2c1ncn2[C@@H]1O[C@H](COP(=O)(O)O)[C@@H](O)[C@H]1O | -9.8% | -8.3 | 7.3% | u | 4.4% | 31.4%
C=CCn1c(NCc2ccccc2O)nc2ccccc21 | 2.2% | -12.9 | x | u | u | -5.2%
Cc1ccc(NC(=O)C2(C)CCN2CCc2ccccc2)cc1O (centres undefined) | 2.5% | 0.0 | x | -24.2% | -21.4% | 0.8%
COc1ccc(C(=O)Nc2cc(OC)c(Cl)cc2OC)cc1 | -23.2% | -8.4 | 2.6% | -21.8% | u | -10.7%
CN(Cc1ccccc1)C(=O)c1cc2ccccc2o1 | -1.3% | -0.5 | 4.0% | 2.6% | -16.1% | -20.4%
CCN(CC)CCNC(=O)c1ccc(-n2c(C)cc3c2CCCC3=O)cc1 | 8.6% | 16.1 | -5.3% | -0.7% | -5.0% | -2.2%
O=C1OC(CN2CCOCC2)CN1N=Cc1ccc([N+](=O)[O-])o1 (centres undefined) | 3.1% | 11.8 | x | 14.6µM* | u | -10.6%
NC(=O)C1CCN(C(=O)c2ccccc2NC(=O)c2nsc3ccccc23)CC1 | -22.3% | x | 0.0% | u | -8.0% | -38.2%
c1ccc(Nc2c(-c3ccccc3)nc3ncccn23)cc1 | -18.6% | x | -2.5% | u | u | -18.1%
O=[N+]([O-])c1cccnc1Sc1ccc(F)cc1 | -13.0% | -12.0 | x | -2.3% | -17.7% | 7.08µM*
Cc1c(NC(=O)c2nn(CC(C)C)c(=O)c3ccccc23)c(=O)n(-c2ccccc2)n1C | -24.9% | 10.7 | 0.5% | -2.5% | -13.8% | 7.4%
NNC(=O)CNC(c1ccccc1)c1cc(Br)ccc1NC(=O)c1ccc(Br)cc1 (centres undefined) | -16.5% | -62.5* | 0.0% | u | -19.2% | -29.4%
Cc1cccc2cc(CN(C(=O)c3ccc(C(F)(F)F)cc3)C3CC3)c(N3CCC(O)CC3)nc12 | x | x | x | -4.0%[9.04 µM] | u | x
COc1ccc(NC(=O)/C=C/c2ccc(OC(F)F)cc2)cn1 | 23.7% | -53.9* | x | -24.6% | u | 5.1%
COc1cc(NC(=O)CS(=O)(=O)c2ccccc2)cc(OC)c1OC | 0.2% | -7.8 | 4.4% | -4.5% | -20.8% | 9.3%
CN(C)c1ccc(NC(=O)c2cccc(C(=O)Nc3ccc(N(C)C)cc3)n2)cc1 | -2.7% | -55.9* | 12.8% | 9.2µM* | 6.51µM* | -50.1%
Cc1nc([N+](=O)[O-])cn1-c1ccc([N+](=O)[O-])cc1 | x | x | x | 13.6% | -3.4% | x
SMILES | TGFb inhibitor | IL-1B inflam inh | TDP1 inh | DT40 TDP1 CPT | TDP1 cell noCPT | HepG2 viability
Cc1c(C(=O)NCc2ccc3c(c2)OCCO3)sc(=O)n1Cc1ccc(S(=O)(=O)N(C)C)cc1 | u | -14.2 | x | 18.4µM* | 14.6µM* | -15.2%
Cc1ccc(C)c(N2CCN(C(=O)CCc3nc(-c4ccccc4F)no3)CC2)c1 | u | 25.5 | 0.2%[56.1 µM] | u | u | -1.4%
Cc1cc(C)c2c(n1)nn1c(NCCCN3CCOCC3)cc(C)nc21 | 0.2% | -10.1 | x | -26.9% | -1.7% | -8.6%
CCOC(=O)c1c(C)c(C(=O)NCCc2ccc(OC)cc2)c(C)n1CC | -27.8% | x | 0.0% | -8.1% | u | -18.7%
CC(C)(Oc1ccc(Cl)cc1)C(=O)Nc1nnc2n1CCS2 | 11.5% | x | 5.5% | u | 18.4µM* | -3.2%
CC(=O)Nc1ccc(NC(=O)c2nc(S(=O)(=O)Cc3cccc(C)c3)ncc2Cl)cc1 | u | -100.1* | 3.9% | 0.058µM* | 0.0461µM* | -147.4%
CNCc1ccccc1Sc1ccc(O)c(O)c1 | u | -124.9* | x | 2.59µM* | 4.11µM* | -25.1%
CC[C@H](C)[C@H]1O[C@]2(CC[C@@H]1C)C[C@@H]1C[C@@H](C/C=C(\C)[C@@H](O[C@H]3C[C@H](OC)[C@@H](O[C@H]4C[C@H](OC)[C@@H](O)[C@H](C)O4)[C@H](C)O3)[C@@H](C)/C=C/C=C3\CO[C@@H]4[C@H](O)C(C)=C[C@@H](C(=O)O1)[C@]34O)O2 | x | x | x | 10.6µM* | u | x
CCOC(=O)C[N+](C)(C)CCOC1CC2CCC1(C)C2(C)C (centres undefined) | 7.1% | -5.5 | 0.0% | 16.4µM* | 7.31µM* | 11.2%
COC(=O)[C@@]12C[C@@H](CC(=O)N3CCN(C(=O)C4CC4)CC3)C(=O)N(Cc3ccc4c(c3)OCO4)C1=CCC(C)(C)C2 | x | 5.3 | x | u | 16.4µM* | x
O=C(c1ccc2c(Cl)c3c(nc2c1)CCCC3)N1CCC(N2CCCCC2)CC1 | u | -69.4* | 0.0% | u | u | -46.7%
C[C@H](CO)N1C[C@H](C)[C@H](CN(C)Cc2ccncc2)Oc2cc(-c3ccccc3F)ccc2S1(=O)=O | -3.9% | -28.7 | x | 14.6µM* | 23.1µM* | -40.0%
